Drawing on PubChem BioAssay (Tox21), this text covers Potency, outcome and max activation for seven compounds.

Results filed as inconclusive are left out. Calls of active or inactive are those of the source. Unless noted, calls come from the whole dose curve; as a rule, active = well fitted curve in the direction sought with a large enough effect in the repeat runs; inconclusive = weak or mixed curves; inactive = no such curve, though single readings can be large; an effect the other way counts as inactive or inconclusive.

A short description of assay [1]: qHTS assay for small molecules that induce genotoxicity in human embryonic kidney cells expressing luciferase-tagged ATAD5 - cell viability (AID 651634; calls by dose curve; note: nearly all actives have a fitted effect of over 25% in size; note: potency is the fitted concentration of half-maximal effect). The method in brief:
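HEK293T cells expressing luciferase-tagged ATAD5 were exposed to compound or DMSO for 15.5 hr at 37C, 5% CO2. Viability was then read as live-cell protease activity by CellTiter-Fluor fluorescence after 30 min at 37C.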
For orientation: Quantitative high-throughput screening tests each substance at several concentrations.

Assay [2] in a line: qHTS assay for small molecule disruptors of the mitochondrial membrane potential - cell viability (AID 720634; calls by dose curve;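 note: human HepG2 liver cancer cells; series mostly up to about 83 µM; nearly all actives have a fitted effect of over 20% in size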). The method in brief: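 HepG2 cells seeded overnight at 37 C, then exposed to compound or DMSO for 1 hr at 37 C, 5% CO2. m-MPI dye added, then CellTiter-Glo for 30 min at room temperature; viability read as ATP luminescence.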
Assay [3] is described as follows: qHTS assay to test for compound auto fluorescence at 535 nm (green) in HepG2 cells (AID 720675).
The nature of assay [4]: qHTS assay to test for compound auto fluorescence at 535 nm (green) in HEK293 cells (AID 720680).
Assay [5] in a line: qHTS assay to test for compound auto fluorescence at 460 nm (blue) in HEK293 cell free culture (AID 720681). The gist of the method:
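Blue fluorescence (Ex 405/Em 460 nm, triamterene-equivalent) was read immediately after pin transfer of compound or DMSO into medium (DMEM, 10% FBS) without cells.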

The nature of assay [6]: qHTS assay to test for compound auto fluorescence at 535 nm (green) in HEK293 cell free culture (AID 720682). The gist of the method:
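Green-channel intensity (Ex/Em 485/535 nm) was recorded from compound-treated wells containing only DMEM with 10% FBS. Fluorescein provided the equivalency standard.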

The nature of assay [7]: qHTS assay to test for compound auto fluorescence at 590 nm (red) in HEK293 cell free culture (AID 720683). The method in brief:
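Red-channel autofluorescence of compounds in culture medium (DMEM, 10% FBS), no cells, measured at 540/590 nm. Rose Bengal sodium is the reference fluorophore for equivalence.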

Assay [8] can be described thus: qHTS assay to test for compound auto fluorescence at 590 nm (red) in HepG2 cell free culture (AID 720684). The gist of the method:
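Steps: dispense MEM/10% FBS medium, no cells; pin compound or DMSO vehicle; read red channel, Ex/Em 540/590 nm. Output given as Rose Bengal sodium equivalents.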

A short description of assay [9]: qHTS assay to test for compound auto fluorescence at 460 nm (blue) in HepG2 cell free culture (AID 720685). The method in brief:
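Compound (23 nL) or DMSO pinned into cell-free MEM with 10% FBS; blue fluorescence read at 405/460 nm excitation/emission, expressed as auto-fluorescence equivalency to triamterene.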

A short description of assay [10]: qHTS assay to test for compound auto fluorescence at 535 nm (green) in HepG2 cell free culture (AID 720686).
A short description of assay [11]: qHTS assay to identify small molecule antagonists of the androgen receptor (AR) signaling pathway using the MDA cell line - cell viability counter screen (AID 743041; note: nearly all actives have a fitted effect of over 45% in size). The gist of the method: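 Cells were plated at 3,000 per well and left 5 h. Compounds in DMSO were then pinned in, followed by R1881. After 16 h at 37C, CellTiter-Fluor fluorescence gave viability.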

The subject of assay [12] is thyroid hormone receptor (rat, GH3 cells). The assay can be described thus: qHTS assay to identify small molecule agonists of the thyroid receptor (TR) signaling pathway (AID 743066; calls by dose curve).
A short description of assay [13]: qHTS assay to identify small molecule antagonists of the estrogen receptor alpha (ER-alpha) signaling pathway - cell viability counter screen (AID 743074; calls by dose curve;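 note: HEK293 cells carrying ER-alpha-UAS-bla reporter stimulated with 17beta-estradiol; nearly all actives have a fitted effect of over 45% in size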).
The nature of assay [14]: qHTS assay to identify small molecule antagonists of the estrogen receptor alpha (ER-alpha) signaling pathway using the BG1 cell line - cell viability counter screen (AID 743081).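 Note: compound given together with 17beta-estradiol as the ER stimulus; nearly all actives have a fitted effect of over 45% in size.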 Note: potency is the fitted concentration of half-maximal effect.
A further assay deals with Aromatase (Homo sapiens) (UniProt P11511). The assay can be described thus: qHTS assay to identify aromatase inhibitors (AID 743083). Note: series mostly up to about 70 µM; nearly all actives have a fitted effect of over 55% in size.
Chain of Aromatase (Homo sapiens) (P11511 whole entry, looked up): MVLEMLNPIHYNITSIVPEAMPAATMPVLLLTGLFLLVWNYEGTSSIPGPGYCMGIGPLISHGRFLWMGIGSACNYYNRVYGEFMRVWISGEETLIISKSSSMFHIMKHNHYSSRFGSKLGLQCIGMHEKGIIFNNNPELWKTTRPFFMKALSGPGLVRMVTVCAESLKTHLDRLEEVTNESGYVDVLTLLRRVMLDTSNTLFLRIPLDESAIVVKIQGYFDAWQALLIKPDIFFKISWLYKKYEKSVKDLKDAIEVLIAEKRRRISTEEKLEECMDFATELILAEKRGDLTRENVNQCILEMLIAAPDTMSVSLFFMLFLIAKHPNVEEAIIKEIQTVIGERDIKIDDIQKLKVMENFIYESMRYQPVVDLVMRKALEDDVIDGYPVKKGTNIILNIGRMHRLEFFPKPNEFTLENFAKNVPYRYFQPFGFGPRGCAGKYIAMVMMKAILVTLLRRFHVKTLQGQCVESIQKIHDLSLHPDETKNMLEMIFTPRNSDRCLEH
The nature of assay [15]: qHTS assay to identify aromatase inhibitors - cell viability counter screen (AID 743084).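 Note: cells stimulated with testosterone during compound exposure; nearly all actives have a fitted effect of over 55% in size.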
Assay [16] deals with Aryl hydrocarbon receptor (Homo sapiens) (UniProt P35869). Briefly: qHTS assay to identify small molecule that activate the aryl hydrocarbon receptor (AhR) signaling pathway (AID 743085).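 For activation: HG2L7.5c1 human HepG2 liver cells with stably integrated DRE-driven firefly reporter; series mostly up to about 70 µM.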 Note: nearly all actives have a fitted effect of over 15% in size. Note: potency is the fitted concentration of half-maximal effect. The gist of the method: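 AhR agonist activity is inferred from enhanced light output of a DRE-controlled firefly luciferase reporter in HepG2 cells, measured with ONE-Glo following 24 h treatment at 37C.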
Chain of Aryl hydrocarbon receptor (Homo sapiens) (P35869 whole entry, looked up): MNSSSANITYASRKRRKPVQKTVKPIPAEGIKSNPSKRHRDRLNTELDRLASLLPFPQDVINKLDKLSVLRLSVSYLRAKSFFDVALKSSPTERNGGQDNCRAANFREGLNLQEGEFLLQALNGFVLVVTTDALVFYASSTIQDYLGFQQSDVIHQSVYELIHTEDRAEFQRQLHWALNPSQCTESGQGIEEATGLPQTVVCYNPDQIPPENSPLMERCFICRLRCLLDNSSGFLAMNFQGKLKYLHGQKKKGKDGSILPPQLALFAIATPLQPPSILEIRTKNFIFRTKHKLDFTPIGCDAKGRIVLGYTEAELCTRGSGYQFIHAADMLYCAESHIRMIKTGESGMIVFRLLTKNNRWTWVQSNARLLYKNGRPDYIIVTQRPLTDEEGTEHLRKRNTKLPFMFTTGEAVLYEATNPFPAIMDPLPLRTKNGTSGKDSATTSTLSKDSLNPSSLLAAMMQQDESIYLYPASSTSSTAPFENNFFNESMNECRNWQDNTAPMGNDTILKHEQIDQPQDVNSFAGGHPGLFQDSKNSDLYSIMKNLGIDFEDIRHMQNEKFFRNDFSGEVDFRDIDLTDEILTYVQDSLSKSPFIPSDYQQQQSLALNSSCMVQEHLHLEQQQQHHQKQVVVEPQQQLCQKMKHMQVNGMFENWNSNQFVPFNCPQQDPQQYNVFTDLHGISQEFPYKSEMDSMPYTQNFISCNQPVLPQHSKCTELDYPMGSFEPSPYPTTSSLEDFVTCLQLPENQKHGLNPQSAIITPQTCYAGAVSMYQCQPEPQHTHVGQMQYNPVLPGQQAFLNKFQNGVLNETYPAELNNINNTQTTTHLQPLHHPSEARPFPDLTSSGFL

Assay [17] can be described thus: qHTS assay to identify small molecule that activate the aryl hydrocarbon receptor (AhR) signaling pathway - cell viability counter screen (AID 743086). Note: series mostly up to about 70 µM; nearly all actives have a fitted effect of over 45% in size. The method in brief: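 Cytotoxicity counter screen: CellTiter-Fluor signal (30 min, 37 C) in 4000 HepG2 cells/well carrying the DRE-luciferase reporter, following 24 h compound exposure at 37 C.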
Assay [18] can be described thus: qHTS assay to identify small molecule phospholipidosis (PLD) inducers (AID 1259344; active = well fitted curve in the direction sought with a large enough effect; an effect the other way counts as inactive or inconclusive). The method in brief:
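Phospholipidosis is scored by imaging LipidTOX-stained pits in HepG2 cells exposed to compound for 24 h at 37 C; pit counts and integrated intensities per well and per cell serve as outputs.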

For assay [19], the target named is Nuclear receptor subfamily 1 group I member 2 (Rattus norvegicus) (UniProt Q9R1A7). The assay can be described thus: Rat pregnane X receptor (rPXR) activation by small molecules, qHTS assay (AID 1346983). Note: nearly all actives have a fitted effect of over 20% in size. The following applies: rPXR luciferase reporter cells, One-Glo luminescence, 24 h; max activation: active compounds read high. The method in brief: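 Luminescent readout (One-Glo luciferase, 30 min room temperature) followed 24 hr compound treatment at 37 C of rPXR cells plated 2,000 per well and preincubated 5hr; qHTS format with compounds delivered in DMSO.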
Chain of Nuclear receptor subfamily 1 group I member 2 (Rattus norvegicus) (Q9R1A7 whole entry, looked up): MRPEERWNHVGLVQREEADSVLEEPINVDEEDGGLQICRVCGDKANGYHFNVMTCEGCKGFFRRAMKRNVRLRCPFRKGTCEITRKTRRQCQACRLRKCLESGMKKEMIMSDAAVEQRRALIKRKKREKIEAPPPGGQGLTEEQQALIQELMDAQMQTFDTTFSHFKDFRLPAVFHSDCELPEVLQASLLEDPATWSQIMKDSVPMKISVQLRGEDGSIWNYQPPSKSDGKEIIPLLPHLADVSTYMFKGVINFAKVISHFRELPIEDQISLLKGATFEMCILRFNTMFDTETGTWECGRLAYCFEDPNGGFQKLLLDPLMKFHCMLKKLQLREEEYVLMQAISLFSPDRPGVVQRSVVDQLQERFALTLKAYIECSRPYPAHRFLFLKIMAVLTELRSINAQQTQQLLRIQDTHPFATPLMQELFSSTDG
% is set by controls: 0 for no effect and ±100 for the full control effect.

Regarding `Cc1ccccc1-n1c(CF)nc2ccc(N)cc2c1=O`, the Potency result in assay [1], in [2], in [3], in [4], in [5] and in assay [6] was “inactive” each time. For the same compound, the Potency entry in assay [9], in [10], in assay [11], in assay [12], in assay [13] and in assay [14] was “inactive” throughout. Further, the Potency entry (with Aromatase (Homo sapiens); in [15]; in assay [17]; in assay [18]) was “inactive” throughout. Also, the outcome in [7] and in [8] was inactive. The Potency in assay [16] is 29.8 µM (active). Further, in assay [19], the max activation was -3.24% (inactive).
Regarding `C=CCN(C1=NCCN1)c1c(Cl)cccc1Cl`, the Potency result in assay [1], in assay [2], in assay [3], in assay [4], in assay [5] and in assay [6] was “inactive” throughout. For the same compound, the Potency entry in assay [9], in [10], in assay [11], in assay [12], in assay [13] and in [14] was “inactive” in each case. Moreover, the Potency result (with Aromatase (Homo sapiens); in assay [15]; in assay [16]; in [17]; in [18]) was “inactive” throughout. The outcome in assay [7] and in assay [8] was inactive. In addition, in assay [19], the max activation was -3.97% (inactive).
For the compound `O=[N+]([O-])c1cc(I)c(O)c(I)c1`, the Potency in [1] was 23.7 µM (active); in assay [14], 10.6 µM (active). Besides, the Potency entry in [3], in assay [4], in assay [5], in [6], in assay [9] and in assay [11] was “inactive” each time. Besides, the Potency entry (with Aromatase (Homo sapiens); in assay [15]; in [16]; in assay [17]; in assay [18]) was “inactive” in each case. The compound was classed as inactive in assay [7] and in [8]. For the same compound, the max activation in assay [19] is -2.81% (inactive).
Regarding `CC(=O)OC1CN2CCC1CC2` (configuration not stated), the Potency entry in [1], in assay [2], in assay [3], in [4], in assay [5] and in [6] was “inactive” each time. Moreover, the Potency result in assay [9], in assay [10], in [11], in assay [12], in assay [13] and in assay [14] was “inactive” throughout. The Potency entry (with Aromatase (Homo sapiens); in assay [15]; in [16]; in assay [17]; in [18]) was “inactive” throughout. Moreover, the outcome in assay [7] and in [8] was inactive. For the same compound, the max activation in assay [19] was -0.436% (inactive).
For the compound `CN(C)CCCCCCN(C)C`, the Potency entry in [1], in [2], in assay [3], in [4], in [5] and in [6] was “inactive” each time. For the same compound, the Potency entry in [9], in assay [10], in assay [11], in [12], in assay [13] and in [14] was “inactive” in each case. Also, the Potency result (in the assay with Aromatase (Homo sapiens); in assay [15]; in assay [16]; in assay [17]) was “inactive” each time. For the same compound, the outcome in [7] and in assay [8] was inactive.
Take `CCON=O`: the Potency entry in [1], in [2], in assay [3], in [4], in assay [5] and in assay [6] was “inactive” each time. For the same compound, the Potency entry in [9], in [10], in assay [11], in assay [12], in [13] and in [14] was “inactive” each time. Further, the Potency entry (in the assay with Aromatase (Homo sapiens); in assay [15]; in [16]; in assay [17]; in assay [18]) was “inactive” in each case. Moreover, the outcome in assay [7] and in assay [8] was inactive. The max activation in assay [19] is -2.18% (inactive).
Turning to `C#CC(C)(O)CC` (configuration not stated), the Potency entry in [1], in assay [3], in assay [4], in assay [5], in [6] and in assay [9] was “inactive” in each case. Further, the Potency entry (in assay [10]; in [11]; in assay [12]; in assay [13]; in [14]; with Aromatase (Homo sapiens)) was “inactive” in each case. Besides, the Potency result in [15], in [17] and in assay [18] was “inactive” each time. The outcome in assay [7] and in assay [8] was inactive. Further, the max activation in assay [19] was -2.56% (inactive).
